Data: PubChem BioAssay AID1645870 (National Center for Advancing Translational Sciences (NCATS), 2021)
“And” between values parts separate entries of the source, which are not always exact repeats. Equal values may be shown once. Screen size: about 59,000 compounds; about 1,500 (2.5%) were called active. Not shown: some 10% with an inconclusive outcome. The call rests on the fitted dose curve; in most records, active means well fitted inhibition curve with a large enough effect; inconclusive means small, poorly fitted or top-dose-only effect; inactive means flat fitted curve, though single readings scatter. The entries come from a sample that favours actives as a whole. Entries that show only a call come without a potency. Where a structure was tested more than once in an assay, its records may differ in their call.

Target: N-terminal Xaa-Pro-Lys N-methyltransferase 1 (Homo sapiens) (UniProt Q9BV86)
Assay: Primary qHTS for Inhibitors of N-terminal methyltransferase 1 (NTMT1): MTaseGlo Assay; further: nearly all actives have a fitted effect of over 65% in size
Settings: NTMT1 MTase-Glo SAH luminescence, purified enzyme; series mostly up to 114 µM
Potency means the concentration at half of the fitted maximal effect.

Chain of N-terminal Xaa-Pro-Lys N-methyltransferase 1 (Homo sapiens) (Q9BV86 whole entry, looked up): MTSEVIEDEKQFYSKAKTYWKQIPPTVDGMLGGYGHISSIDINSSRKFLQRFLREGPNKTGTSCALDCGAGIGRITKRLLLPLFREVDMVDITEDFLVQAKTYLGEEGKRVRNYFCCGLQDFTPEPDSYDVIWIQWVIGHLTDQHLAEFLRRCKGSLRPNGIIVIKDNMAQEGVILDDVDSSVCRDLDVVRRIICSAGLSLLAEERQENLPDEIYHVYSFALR

Row | SMILES | Potency
1 | COc1ccc(CC(=O)Nc2ccc(-c3nc4ccccc4s3)c(C)c2)cc1 | inactive
2 | Cc1nn2c(=O)cc(COC(=O)c3cccc(NC(=O)COc4ccccc4Cl)c3)nc2s1 | inactive
3 | CC(C)(C)NS(=O)(=O)c1cccc(Nc2nn3c(=O)c4ccccc4nc3s2)c1 | inactive
4 | Cc1ccc(S(=O)(=O)NC(N)=NCCC[C@@H](NC(=O)CNC(=O)c2ccccc2)C(=O)Nc2cc(C(F)(F)F)ccc2Cl)cc1 | inactive
5 | CC(C)c1ccccc1-c1nc(NCc2ccc(-c3cccnc3)cc2)c2occc2n1 | inactive
6 | NNc1nnc(NN)c2ccccc12 | 22.4 µM (active)
7 | Cc1cc(Nc2cc(C)c(C#N)c(NC(C)CCCC(C)(C)O)n2)n[nH]1 (configuration not stated) | inactive
8 | CC(C)(O)c1ccccc1CC[C@H](SCC1(CC(=O)O)CC1)c1cccc(/C=C/c2ccc3ccc(Cl)cc3n2)c1 | inactive
9 | CC(Cc1cnccn1)Nc1cnc2c(O)ccc(C(=O)O)c2c1 (configuration not stated) | inactive
10 | O=C(NCc1ccc(Cl)c(Cl)c1)Nc1nnc(-c2ccncc2)s1 | inactive
11 | COc1cc(Nc2ncc(F)c(Nc3ccc4c(n3)NC(=O)C(C)(C)O4)n2)cc(OC)c1OC | inactive and 1.52 µM (active)
12 | COC(=O)c1ccc(NC(=O)CSc2n[nH]c(-c3ccccc3)n2)cc1 | inactive
13 | CC(C)(C)C1CCc2c(sc(NC(=O)c3ccccc3F)c2C(=O)N2CCCCC2)C1 (configuration not stated) | inactive
14 | Cc1ccccc1NC(=O)c1c(NC(=O)c2ccccc2F)sc2c1CCC(C)C2 (configuration not stated) | inactive
15 | Clc1cccc(-n2ncc3c(NCCc4ccccc4)ncnc32)c1 | inactive
16 | Nc1ccccc1N | 22.4 µM (active)

Row | SMILES | Potency
17 | Cn1c2cc(B(O)O)sc2c2cnn(Cc3ccccc3F)c(=O)c21 | inactive
18 | O=S(=O)(Nc1cccc2ccccc12)c1ccc(NCc2ccc(Br)cc2O)cc1 | inactive
19 | Cc1cccc2nc(-c3ccc(Cl)s3)c(Nc3ccc4c(c3)OCCO4)n12 | 1.78 µM (active)
20 | COc1ccc(C2Nc3ccccc3C(=O)N2Cc2ccco2)cc1COc1cccc(NC(C)=O)c1 (configuration not stated) | inactive
21 | CCOC(=O)c1scc(-c2ccccc2)c1S(=O)(=O)Nc1ccccc1F | inactive
22 | CCc1ccc(CNC(=O)c2cc3c(=O)n(CC)c4ccccc4c3s2)cc1 | inactive
23 | C(#Cc1cccs1)c1cccnc1 | inactive
24 | O=C1NS(=O)(=O)c2cc(Cl)ccc21 | inactive
25 | Cc1ccc(Cn2ncc3c4sc(C)cc4n(C)c3c2=O)c(C)c1 | inactive
26 | CCOc1cc(CCNC(=O)c2cc3sccc3n2Cc2ccccc2)cc(F)c1OCC | inactive
27 | Fc1cc(Nc2nc(-c3ccncc3)nc3ccccc23)ccc1-c1ccc(F)c(F)c1F | inactive
28 | Cc1cc(NC(=O)Nc2nnc(-c3ccncc3)s2)ccc1Cl | inactive
29 | O=C(O[C@@H]1Cc2c(O)cc(O)cc2O[C@H]1c1cc(O)c(O)c(O)c1)c1cc(O)c(O)c(O)c1 | 44.7 µM (active)
30 | Cc1[nH]c(/C=C2\C(=O)Nc3ccc(S(=O)(=O)Cc4c(Cl)cccc4Cl)cc32)c(C)c1C(=O)N1CCC[C@@H]1CN1CCCC1 | 11.2 µM (active)
31 | CC(C)c1ccc2c(c1)c(SC(C)(C)C)c(CC(C)(C)C(=O)O)n2Cc1ccc(Cl)cc1 | inactive and 79.4 µM (active)
32 | O=C(Cc1ccc(Cl)c(Cl)c1)Nc1ccc([S+](=O)([O-])Nc2cccc([N+](=O)[O-])c2)cc1 | inactive
